Results reported in the supplement of paper PMC11732987, “Enantioselective OTUD7B fragment discovery through chemoproteomics screening and high-throughput optimisation” (Communications Chemistry, 2025).

Key:
Experiment in all cases: log2 ratio of Biotin-Ahx-Ub-VS probe labelling (fragment/DMSO); higher = less target engagement (more negative = stronger competition), active = hit call of the paper (q ≤ 0.05, log2 ratio ≤ -1)
Settings in all cases: compound concentration: 200 uM; treatment time: 3 h
[1] = target: T1, USP42 (UniProt Q9H9J4)
T1 sequence (whole entry): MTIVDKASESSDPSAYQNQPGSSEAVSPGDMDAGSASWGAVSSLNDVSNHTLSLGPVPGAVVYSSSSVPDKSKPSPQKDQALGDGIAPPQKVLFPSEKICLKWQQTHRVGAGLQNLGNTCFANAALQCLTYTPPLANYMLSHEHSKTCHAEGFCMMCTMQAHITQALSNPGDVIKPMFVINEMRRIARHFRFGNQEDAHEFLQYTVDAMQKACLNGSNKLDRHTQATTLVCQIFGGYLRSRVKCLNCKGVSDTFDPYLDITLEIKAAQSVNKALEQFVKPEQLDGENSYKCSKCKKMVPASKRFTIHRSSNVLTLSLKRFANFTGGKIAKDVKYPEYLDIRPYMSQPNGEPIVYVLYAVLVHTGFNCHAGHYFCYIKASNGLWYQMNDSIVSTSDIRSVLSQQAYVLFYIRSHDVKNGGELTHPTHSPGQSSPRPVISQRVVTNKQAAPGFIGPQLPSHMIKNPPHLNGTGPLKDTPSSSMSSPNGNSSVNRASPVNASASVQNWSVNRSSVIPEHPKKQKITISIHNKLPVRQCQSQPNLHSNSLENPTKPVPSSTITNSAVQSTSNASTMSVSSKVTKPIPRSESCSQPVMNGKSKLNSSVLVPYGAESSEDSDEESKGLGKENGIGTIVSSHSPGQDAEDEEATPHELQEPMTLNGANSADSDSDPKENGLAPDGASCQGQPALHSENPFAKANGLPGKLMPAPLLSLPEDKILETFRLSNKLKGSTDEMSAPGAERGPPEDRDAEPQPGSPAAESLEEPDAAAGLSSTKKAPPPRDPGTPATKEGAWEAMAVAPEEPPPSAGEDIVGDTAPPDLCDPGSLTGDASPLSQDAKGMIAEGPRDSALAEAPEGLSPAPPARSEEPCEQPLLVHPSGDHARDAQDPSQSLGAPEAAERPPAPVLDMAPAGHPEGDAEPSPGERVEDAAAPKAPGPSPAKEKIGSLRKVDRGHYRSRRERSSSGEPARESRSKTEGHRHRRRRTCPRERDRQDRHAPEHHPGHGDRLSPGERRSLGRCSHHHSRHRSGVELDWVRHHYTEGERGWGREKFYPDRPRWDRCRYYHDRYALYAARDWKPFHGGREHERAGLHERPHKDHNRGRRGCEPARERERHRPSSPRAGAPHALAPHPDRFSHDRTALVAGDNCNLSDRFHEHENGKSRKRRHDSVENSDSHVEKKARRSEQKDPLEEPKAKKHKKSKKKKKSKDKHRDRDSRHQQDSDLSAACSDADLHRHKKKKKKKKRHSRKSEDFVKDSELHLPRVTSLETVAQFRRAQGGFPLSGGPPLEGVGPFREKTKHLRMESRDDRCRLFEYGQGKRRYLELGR
In short: (§1)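 Triplicate samples of HEK293T lysate, 495 µg each, received fragment at 200 µM or vehicle for 3 h, followed by Biotin-Ahx-Ub-VS (0.5 µM final) for 1 h. After NeutrAvidin enrichment of labelled DUBs and LysC/trypsin digestion, peptides were run by diaPASEF LC-MS/MS. The values are average log2 fragment/vehicle ratios from global-median-normalised Spectronaut label-free quantities, tested by unpaired t-test on proteins having ≥2 unique peptides.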

[2] = target: USP46 (UniProt P62068)
Chain of USP46 (P62068 whole entry): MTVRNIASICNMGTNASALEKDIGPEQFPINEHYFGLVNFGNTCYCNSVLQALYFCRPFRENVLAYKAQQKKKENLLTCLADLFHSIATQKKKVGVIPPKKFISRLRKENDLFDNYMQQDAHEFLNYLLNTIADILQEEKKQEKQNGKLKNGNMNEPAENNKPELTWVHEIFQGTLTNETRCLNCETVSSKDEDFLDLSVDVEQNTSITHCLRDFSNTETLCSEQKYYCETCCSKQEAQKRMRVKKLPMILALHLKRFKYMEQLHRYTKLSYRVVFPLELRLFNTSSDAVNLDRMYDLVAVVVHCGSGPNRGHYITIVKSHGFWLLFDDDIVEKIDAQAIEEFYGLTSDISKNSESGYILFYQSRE
In short: as §1

[3] = target: T2, USP47 (UniProt Q96K76)
T2 sequence (whole entry): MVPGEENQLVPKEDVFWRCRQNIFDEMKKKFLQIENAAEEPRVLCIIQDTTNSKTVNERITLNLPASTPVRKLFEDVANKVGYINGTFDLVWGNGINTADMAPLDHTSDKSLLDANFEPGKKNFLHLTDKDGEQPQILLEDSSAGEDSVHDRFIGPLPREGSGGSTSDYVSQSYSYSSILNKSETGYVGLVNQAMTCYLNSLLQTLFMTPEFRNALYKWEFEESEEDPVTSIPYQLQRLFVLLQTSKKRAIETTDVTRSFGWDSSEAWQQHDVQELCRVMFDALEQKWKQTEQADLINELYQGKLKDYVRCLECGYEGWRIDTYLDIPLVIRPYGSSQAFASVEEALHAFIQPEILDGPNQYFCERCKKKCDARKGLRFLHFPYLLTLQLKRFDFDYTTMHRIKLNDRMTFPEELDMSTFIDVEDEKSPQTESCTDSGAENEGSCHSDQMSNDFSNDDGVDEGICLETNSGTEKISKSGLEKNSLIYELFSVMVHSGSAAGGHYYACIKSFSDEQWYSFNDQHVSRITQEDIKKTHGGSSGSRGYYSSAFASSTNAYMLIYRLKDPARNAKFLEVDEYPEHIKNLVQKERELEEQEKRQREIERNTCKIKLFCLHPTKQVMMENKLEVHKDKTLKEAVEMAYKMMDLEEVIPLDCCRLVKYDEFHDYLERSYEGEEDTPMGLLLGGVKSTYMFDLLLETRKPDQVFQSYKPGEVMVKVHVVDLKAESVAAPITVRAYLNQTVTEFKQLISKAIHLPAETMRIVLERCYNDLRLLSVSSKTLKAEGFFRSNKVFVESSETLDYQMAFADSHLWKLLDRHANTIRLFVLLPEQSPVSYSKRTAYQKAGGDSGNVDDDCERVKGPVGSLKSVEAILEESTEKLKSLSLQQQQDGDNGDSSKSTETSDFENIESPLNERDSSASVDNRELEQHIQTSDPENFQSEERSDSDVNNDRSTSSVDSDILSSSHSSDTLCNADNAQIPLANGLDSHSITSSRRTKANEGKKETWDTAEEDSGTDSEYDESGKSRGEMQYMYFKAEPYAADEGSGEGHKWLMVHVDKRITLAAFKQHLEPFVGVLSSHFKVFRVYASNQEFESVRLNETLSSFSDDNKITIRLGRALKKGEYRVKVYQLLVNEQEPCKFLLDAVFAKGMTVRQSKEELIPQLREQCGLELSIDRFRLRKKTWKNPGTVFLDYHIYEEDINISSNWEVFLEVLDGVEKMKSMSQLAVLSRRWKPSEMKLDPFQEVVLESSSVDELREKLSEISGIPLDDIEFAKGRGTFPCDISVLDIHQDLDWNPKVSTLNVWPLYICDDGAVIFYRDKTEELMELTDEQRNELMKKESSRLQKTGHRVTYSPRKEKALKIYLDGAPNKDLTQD
In short: as §1

[4] = target: T3, USP48 (UniProt Q86UV5)
T3 sequence (whole entry): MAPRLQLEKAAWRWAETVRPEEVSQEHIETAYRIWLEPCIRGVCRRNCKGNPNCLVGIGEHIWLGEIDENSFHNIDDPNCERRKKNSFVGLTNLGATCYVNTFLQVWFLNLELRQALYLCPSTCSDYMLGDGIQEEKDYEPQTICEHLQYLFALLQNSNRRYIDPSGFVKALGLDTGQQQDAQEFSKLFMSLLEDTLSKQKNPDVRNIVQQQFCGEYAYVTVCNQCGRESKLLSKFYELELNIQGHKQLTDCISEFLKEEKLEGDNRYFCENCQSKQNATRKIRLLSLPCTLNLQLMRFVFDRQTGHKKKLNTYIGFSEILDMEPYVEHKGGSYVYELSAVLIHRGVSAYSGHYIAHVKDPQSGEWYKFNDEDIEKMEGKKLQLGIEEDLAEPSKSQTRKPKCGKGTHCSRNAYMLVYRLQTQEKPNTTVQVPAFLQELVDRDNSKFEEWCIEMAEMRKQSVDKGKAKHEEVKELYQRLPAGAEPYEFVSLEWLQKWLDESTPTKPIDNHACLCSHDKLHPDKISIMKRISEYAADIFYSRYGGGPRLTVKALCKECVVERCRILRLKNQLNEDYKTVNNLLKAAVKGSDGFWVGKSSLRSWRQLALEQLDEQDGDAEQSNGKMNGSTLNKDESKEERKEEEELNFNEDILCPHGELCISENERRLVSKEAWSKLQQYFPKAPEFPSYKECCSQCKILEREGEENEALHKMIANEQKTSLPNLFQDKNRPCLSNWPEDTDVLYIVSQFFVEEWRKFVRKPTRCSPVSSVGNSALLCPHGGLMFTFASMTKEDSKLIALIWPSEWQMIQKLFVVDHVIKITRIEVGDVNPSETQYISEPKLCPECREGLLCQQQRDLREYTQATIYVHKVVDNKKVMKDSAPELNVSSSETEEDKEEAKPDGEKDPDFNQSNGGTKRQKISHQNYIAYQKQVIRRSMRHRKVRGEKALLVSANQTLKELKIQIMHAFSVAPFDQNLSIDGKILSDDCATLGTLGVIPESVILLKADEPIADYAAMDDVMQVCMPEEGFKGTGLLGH
In short: as §1

[5] = target: T4, USP5 (UniProt P45974)
T4 sequence (whole entry): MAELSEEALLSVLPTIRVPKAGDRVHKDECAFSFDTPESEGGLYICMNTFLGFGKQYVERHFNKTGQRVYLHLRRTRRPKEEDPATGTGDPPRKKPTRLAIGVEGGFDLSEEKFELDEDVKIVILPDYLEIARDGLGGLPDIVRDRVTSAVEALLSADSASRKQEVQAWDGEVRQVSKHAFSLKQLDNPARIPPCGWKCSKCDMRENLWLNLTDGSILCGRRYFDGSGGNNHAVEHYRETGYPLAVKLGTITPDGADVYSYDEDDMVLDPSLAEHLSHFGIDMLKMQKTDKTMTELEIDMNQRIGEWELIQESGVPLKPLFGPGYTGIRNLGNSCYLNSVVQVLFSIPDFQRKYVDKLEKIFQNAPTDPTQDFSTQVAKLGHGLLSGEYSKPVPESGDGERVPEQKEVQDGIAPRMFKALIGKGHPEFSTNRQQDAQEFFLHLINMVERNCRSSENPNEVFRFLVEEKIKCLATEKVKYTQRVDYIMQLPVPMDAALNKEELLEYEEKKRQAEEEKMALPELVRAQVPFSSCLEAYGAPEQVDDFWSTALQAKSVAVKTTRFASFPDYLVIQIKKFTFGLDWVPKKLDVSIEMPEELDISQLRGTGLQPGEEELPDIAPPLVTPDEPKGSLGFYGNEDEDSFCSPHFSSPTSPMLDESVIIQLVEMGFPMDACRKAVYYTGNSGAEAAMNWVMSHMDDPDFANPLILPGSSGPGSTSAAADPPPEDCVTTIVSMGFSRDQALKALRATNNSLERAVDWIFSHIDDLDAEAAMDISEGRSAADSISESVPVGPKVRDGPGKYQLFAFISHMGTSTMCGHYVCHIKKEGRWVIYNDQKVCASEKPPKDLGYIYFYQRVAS
In short: as §1

[6] = target: USP54 (UniProt Q70EL1)
Chain of USP54 (Q70EL1 whole entry): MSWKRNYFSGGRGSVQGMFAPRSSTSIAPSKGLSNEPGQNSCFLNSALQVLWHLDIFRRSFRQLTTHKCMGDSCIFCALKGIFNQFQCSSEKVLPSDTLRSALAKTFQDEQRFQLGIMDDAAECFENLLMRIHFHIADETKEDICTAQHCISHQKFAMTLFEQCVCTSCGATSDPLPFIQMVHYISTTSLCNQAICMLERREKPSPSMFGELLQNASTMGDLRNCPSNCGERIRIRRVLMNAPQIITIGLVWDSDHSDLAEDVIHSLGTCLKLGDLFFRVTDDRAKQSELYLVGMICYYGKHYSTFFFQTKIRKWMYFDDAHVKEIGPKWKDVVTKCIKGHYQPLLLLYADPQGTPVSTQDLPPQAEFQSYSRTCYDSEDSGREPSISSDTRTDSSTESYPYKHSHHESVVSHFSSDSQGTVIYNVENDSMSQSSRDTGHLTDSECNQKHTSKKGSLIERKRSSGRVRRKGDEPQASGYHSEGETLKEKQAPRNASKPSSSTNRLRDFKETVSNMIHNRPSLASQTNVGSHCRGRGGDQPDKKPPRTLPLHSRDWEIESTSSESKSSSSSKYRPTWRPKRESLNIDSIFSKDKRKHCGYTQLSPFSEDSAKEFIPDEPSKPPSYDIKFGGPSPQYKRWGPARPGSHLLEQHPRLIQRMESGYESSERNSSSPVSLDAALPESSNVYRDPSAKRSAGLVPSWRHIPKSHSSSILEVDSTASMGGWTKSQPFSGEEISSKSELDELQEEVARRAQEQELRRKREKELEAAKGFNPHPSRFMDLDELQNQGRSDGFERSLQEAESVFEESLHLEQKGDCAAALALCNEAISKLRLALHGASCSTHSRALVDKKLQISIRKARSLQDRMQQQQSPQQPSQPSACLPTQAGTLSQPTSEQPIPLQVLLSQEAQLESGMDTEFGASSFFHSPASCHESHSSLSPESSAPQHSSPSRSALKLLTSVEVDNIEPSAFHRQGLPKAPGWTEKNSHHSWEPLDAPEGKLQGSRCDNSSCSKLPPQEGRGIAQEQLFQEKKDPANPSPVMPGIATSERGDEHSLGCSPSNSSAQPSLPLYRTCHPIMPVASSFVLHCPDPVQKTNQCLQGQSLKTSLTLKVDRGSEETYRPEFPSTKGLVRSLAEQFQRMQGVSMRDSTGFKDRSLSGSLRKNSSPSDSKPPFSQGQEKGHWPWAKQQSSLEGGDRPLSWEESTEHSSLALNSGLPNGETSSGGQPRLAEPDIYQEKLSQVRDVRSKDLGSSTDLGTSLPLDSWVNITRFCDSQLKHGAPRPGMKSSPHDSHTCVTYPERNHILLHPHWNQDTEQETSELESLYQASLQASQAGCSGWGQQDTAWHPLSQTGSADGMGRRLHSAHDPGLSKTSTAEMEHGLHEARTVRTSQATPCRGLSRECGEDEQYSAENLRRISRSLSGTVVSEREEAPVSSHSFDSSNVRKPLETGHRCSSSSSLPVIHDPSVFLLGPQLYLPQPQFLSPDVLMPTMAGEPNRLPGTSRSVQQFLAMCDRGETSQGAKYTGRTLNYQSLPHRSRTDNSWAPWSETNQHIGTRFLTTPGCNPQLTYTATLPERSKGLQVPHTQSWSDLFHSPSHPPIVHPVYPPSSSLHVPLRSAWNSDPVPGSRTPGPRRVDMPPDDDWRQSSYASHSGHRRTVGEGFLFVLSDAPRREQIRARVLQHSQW
In short: as §1

[7] = target: USP7 (UniProt Q93009)
In short: as §1

[8] = target: T5, USP8 (UniProt P40818)
T5 sequence (whole entry): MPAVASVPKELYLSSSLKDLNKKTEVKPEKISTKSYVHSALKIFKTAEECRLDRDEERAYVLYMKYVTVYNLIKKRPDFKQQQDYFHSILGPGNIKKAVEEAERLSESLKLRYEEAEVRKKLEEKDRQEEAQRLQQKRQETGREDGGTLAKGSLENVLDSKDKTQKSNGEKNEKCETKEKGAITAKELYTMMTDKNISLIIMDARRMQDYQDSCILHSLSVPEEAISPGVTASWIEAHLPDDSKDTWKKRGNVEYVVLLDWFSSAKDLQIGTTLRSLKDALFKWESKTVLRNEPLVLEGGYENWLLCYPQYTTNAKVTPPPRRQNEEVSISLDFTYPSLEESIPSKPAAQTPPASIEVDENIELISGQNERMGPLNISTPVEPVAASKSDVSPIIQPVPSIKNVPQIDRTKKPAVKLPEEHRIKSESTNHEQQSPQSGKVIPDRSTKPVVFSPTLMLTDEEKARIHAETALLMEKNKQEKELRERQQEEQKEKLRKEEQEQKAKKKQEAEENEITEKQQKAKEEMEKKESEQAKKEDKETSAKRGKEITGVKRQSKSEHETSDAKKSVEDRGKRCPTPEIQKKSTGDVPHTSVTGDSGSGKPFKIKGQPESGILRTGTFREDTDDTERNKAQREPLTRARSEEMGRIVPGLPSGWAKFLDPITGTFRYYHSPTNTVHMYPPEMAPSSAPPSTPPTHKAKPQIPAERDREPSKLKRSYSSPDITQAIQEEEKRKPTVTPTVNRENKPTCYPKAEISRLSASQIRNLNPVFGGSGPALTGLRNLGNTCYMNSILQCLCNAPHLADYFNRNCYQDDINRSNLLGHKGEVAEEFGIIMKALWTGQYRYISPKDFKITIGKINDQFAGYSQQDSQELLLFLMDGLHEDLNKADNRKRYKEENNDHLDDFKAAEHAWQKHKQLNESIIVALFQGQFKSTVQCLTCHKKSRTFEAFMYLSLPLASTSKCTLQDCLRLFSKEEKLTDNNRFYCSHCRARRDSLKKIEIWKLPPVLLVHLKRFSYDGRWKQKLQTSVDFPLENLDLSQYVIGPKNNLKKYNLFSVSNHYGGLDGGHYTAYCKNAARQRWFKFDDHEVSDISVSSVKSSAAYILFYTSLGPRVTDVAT
In short: as §1

[9] = target: USP9X (UniProt Q93008)
Chain of USP9X (Q93008 whole entry): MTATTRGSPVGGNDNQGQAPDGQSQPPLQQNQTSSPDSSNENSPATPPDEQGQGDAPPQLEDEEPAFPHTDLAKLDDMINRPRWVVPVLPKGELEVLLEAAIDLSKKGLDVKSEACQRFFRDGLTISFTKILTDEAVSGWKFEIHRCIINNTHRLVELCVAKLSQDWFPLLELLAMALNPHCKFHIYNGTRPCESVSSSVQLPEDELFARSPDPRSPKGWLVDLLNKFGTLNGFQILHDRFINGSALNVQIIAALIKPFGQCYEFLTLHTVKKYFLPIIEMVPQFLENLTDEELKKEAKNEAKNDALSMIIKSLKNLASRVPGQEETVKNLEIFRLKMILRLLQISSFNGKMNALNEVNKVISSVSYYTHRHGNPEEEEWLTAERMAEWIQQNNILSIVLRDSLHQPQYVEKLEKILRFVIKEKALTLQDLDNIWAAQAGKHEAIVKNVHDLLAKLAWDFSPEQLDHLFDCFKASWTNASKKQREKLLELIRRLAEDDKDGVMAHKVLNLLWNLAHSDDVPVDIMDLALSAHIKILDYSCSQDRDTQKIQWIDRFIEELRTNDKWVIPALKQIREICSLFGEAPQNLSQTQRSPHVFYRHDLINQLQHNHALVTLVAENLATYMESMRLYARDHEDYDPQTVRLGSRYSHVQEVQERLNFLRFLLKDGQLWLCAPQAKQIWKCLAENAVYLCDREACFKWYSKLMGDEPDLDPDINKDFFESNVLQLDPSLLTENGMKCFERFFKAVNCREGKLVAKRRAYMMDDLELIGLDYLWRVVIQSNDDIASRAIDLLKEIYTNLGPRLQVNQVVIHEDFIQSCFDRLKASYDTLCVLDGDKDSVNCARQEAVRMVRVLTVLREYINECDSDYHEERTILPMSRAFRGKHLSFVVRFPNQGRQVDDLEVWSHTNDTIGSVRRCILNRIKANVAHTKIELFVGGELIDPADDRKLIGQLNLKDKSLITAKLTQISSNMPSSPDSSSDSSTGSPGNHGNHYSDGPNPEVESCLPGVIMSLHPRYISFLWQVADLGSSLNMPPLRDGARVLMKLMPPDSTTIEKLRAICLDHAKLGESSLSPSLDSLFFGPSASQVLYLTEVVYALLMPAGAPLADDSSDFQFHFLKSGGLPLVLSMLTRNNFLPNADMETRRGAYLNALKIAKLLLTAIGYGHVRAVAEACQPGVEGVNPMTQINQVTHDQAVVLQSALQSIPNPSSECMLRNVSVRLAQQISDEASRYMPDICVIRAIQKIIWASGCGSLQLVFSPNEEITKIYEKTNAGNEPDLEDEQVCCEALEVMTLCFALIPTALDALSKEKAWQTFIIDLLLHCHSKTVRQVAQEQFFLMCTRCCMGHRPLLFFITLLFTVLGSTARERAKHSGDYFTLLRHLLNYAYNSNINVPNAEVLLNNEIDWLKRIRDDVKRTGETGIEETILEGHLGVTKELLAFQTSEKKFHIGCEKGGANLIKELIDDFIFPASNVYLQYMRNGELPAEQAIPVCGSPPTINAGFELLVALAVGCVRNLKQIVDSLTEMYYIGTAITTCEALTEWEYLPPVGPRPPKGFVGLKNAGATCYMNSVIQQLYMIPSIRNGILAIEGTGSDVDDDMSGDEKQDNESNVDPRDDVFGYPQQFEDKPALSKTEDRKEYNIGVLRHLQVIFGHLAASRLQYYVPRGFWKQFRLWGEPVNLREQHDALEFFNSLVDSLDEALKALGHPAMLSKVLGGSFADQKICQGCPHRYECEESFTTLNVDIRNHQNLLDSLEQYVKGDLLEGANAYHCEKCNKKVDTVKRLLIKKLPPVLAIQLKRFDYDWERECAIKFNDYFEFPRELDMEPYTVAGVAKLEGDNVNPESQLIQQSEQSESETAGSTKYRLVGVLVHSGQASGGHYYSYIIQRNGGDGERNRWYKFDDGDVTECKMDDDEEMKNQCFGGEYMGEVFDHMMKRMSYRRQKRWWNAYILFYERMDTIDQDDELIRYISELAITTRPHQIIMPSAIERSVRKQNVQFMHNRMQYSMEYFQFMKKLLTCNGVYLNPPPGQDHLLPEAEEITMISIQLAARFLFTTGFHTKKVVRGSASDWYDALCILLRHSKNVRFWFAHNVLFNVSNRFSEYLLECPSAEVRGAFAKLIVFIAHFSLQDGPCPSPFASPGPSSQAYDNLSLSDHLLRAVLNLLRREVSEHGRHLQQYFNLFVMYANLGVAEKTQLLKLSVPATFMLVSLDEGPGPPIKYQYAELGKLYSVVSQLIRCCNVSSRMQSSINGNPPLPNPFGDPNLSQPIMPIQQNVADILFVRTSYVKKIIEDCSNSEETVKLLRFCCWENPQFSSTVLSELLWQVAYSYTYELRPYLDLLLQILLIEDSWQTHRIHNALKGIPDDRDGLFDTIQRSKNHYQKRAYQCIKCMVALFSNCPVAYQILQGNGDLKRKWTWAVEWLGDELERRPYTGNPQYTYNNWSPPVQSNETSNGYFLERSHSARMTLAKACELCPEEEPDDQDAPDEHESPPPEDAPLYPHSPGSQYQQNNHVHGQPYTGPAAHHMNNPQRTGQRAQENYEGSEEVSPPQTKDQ
In short: as §1

[10] = target: UniProt O00487
Chain of UniProt O00487 (O00487 whole entry): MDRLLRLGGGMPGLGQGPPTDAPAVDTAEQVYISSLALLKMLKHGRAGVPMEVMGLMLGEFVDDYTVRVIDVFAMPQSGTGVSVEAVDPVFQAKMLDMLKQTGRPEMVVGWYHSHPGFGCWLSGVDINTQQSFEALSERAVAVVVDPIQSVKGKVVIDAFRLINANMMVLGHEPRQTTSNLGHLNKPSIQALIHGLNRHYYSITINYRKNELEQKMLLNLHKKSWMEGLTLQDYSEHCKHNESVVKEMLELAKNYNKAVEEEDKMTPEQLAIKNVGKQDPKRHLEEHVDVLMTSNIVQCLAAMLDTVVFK
In short: as §1

Measured: log2 ratio of Biotin-Ahx-Ub-VS probe labelling

CCN(C(=O)CCl)C1CCS(=O)(=O)C1 (stereo not given)
inactive: [1] 0.372 | [2] -0.128 | [3] 0.027 | [4] -0.155 | [5] 0.158 | [6] -0.012 | [7] -0.288 | [8] 0.0171 | [9] -0.112 | [10] 0.0162
